Measured values taken from PubChem BioAssay (Tox21).
Results filed as inconclusive are left out. Values without a mark were called inactive. Activity calls are given as the source filed them. The call rests on the fitted dose curve; in most records, active means well fitted curve in the direction sought with a large enough effect in the signal ratio in the repeat runs (not every such curve was filed as active); inconclusive means weak or mixed curves, or effect the other way; inactive means no such curve, though single readings can be large or run the other way; the % refers to the signal ratio. Positions of bridges follow the written chain, without caps; N, C: chain ends. Non-standard residues stand in square brackets, D forms with d. Residues, ends and D or L forms follow the SMILES beside them. hArg = N=C(N)NCCCC[C@H](N)C(=O)O; Mpa = O=C(O)CCS

These compounds were tested against Estrogen receptor (Homo sapiens) (UniProt P03372) (assay: qHTS assay to identify small molecule antagonists of the estrogen receptor alpha (ER-alpha) signaling pathway (AID 743069)). Settings: HEK293 ER-alpha-UAS-bla, beta-lactamase ratio, antagonist mode; series mostly up to 69.4 µM; activity, negative = inhibition: at the top concentration.
Description: National Center for Advancing Translational Sciences [NCATS]
NIH Chemical Genomics Center [NCGC]
U.S. Environmental Protection Agency [EPA]
National Institutes of Environmental Health Sciences [NIEHS]
National Toxicology Program [NTP]
U.S. Food and Drug Administration [FDA]
Estrogen receptor (ER), a nuclear hormone receptor, plays an important role in development, metabolic homeostasis and reproduction. Two subtypes of ER, ER-alpha and ER-beta have similar expression patterns with some uniqueness in both types. Endocrine disrupting chemicals (EDCs) and their interactions with steroid hormone receptors like ER causes disruption of normal endocrine function. To identify the compounds that inhibit ER signaling, an ER-alpha-UAS-bla GripTiteTM cell line (Invitrogen, Carlsbad, CA, USA) containing a beta-lactamase reporter gene under the control of an Upstream Activator Sequence (UAS) stably integrated into HEK293 cells was used to screen the Tox21 10K compound library.
Tox21 Assay Protocol Summary:
ER-alpha-bla cells were cultured in assay medium containing 2% charcoal stripped FBS overnight in the culture flasks before the assay was performed. The cells were dispensed at 5,000 cells/5 uL of assay medium per well into black wall/clear-bottom 1536-well plates using a Multidrop Combi (ThermoFisher Scientific, Waltham, MA) dispenser. After the assay plates were incubated at a 37C and 5% CO2 for 4 hr, 23 nL of compounds dissolved in DMSO, positive controls or DMSO only was transferred to the assay plate by a Pintool station (Kalypsys, San Diego, CA), followed by addition of 1 uL of 17beta-estradiol in assay medium using a Flying Reagent Dispenser (Aurora Discovery, San Diego, CA). The plates were incubated at 37C and 5% CO2 for 18 hr. Then 1 uL of LiveBLAzerTM B/G FRET substrate was added using a Flying Reagent Dispenser, the plates were incubated at room temperature for 2 hours, and fluorescence intensity was measured by an Envision plate reader (PerkinElmer, Shelton, CT).
On the % scale 0 is the no-effect control and ±100 the full control effect.

Estrogen receptor (Homo sapiens), sequence (P03372 whole entry, looked up): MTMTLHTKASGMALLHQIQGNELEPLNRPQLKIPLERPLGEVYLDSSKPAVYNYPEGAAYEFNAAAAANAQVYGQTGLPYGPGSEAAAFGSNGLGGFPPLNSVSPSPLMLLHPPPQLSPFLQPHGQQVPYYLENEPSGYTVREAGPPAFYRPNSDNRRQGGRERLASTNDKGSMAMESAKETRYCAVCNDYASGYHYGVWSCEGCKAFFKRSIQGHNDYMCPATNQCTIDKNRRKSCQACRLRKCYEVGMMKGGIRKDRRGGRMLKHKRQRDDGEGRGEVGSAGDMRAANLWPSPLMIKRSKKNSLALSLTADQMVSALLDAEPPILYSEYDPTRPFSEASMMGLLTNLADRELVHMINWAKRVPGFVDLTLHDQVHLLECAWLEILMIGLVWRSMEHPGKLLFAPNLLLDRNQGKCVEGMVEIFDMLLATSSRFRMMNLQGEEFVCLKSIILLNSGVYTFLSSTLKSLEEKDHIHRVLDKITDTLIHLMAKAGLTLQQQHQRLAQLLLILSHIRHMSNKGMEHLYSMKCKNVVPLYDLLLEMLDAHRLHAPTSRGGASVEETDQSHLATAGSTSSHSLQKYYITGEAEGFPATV

| SMILES | activity, negative = inhibition | outcome |
| --- | --- | --- |
| CC(C)(CO)C(O)C(=O)NCCCO (stereo not given) | 12.9% |  |
| Cc1c(N)cccc1Cl | 4.04% |  |
| COC(=O)c1ccccc1C(=O)O | 10% |  |
| CO[C@@]1(NC(=O)Cc2cccs2)C(=O)N2C(C(=O)O)=C(COC(N)=O)CS[C@@H]21 |  | inactive |
| CO/N=C(/C(=O)N[C@@H]1C(=O)N2C(C(=O)[O-])=C(C[n+]3ccn4ncccc43)CS[C@H]12)c1nsc(N)n1 |  | inactive |
| c1ccc2cnccc2c1 | -12.1% |  |
| C=CCN1C[C@H](C(=O)N(CCCN(C)C)C(=O)NCC)C[C@@H]2c3cccc4[nH]cc(c34)C[C@H]21 | -11.1% |  |
| Cc1cc(C)c(C(=O)O)c(C)c1 | 14% |  |
| CCC(C)C(=O)OCCc1ccccc1 (stereo not given) | -15.6% |  |
| Cc1ccccc1C(N)=O | 0.665% |  |
| OCC1CCC(CO)CC1 (stereo not given) | 8.25% [at 79.1 µM] |  |
| COC(=O)c1cc(Cl)cc(Cl)c1 | -5.27% |  |
| CN(C)CCCO[C@@H]1[C@H]2OC(C)(C)O[C@H]2O[C@@H]1C(O)CO (stereo not given in full) | 5.69% |  |
| CCCSSCCC | -4.14% |  |
| O=C(O)[C@H](O)c1ccccc1 | 1.42% |  |
| CCC(C)C(C)=O (stereo not given) | 7.7% |  |
| CCC(=O)c1c(O)cc(O)cc1O | 21.1% |  |
| CC/C(C)=N\O[Si](C)(O/N=C(\C)CC)O/N=C(\C)CC | -6.82% [at 79.1 µM] |  |
| CC(C)CO | -17% [at 79.1 µM] |  |
| CCCC(=O)OC/C=C(\C)CCC=C(C)C | -5.66% |  |

| SMILES | activity, negative = inhibition | outcome |
| --- | --- | --- |
| CCCCCCCCCCCCCCCCCC#N | -11.7% [at 79.1 µM] |  |
| O=C1CCC(=O)N1Cl | 5.79% |  |
| CCCCOCC(C)O (stereo not given) | -3.95% [at 79.1 µM] |  |
| CC1=C(O)C(=O)C(C)O1 (stereo not given) | 17.2% [at 79.1 µM] |  |
| NC(=O)[C@@H]1CSSCCC(=O)N[C@@H](CCCCN=C(N)N)C(=O)NCC(=O)N[C@@H](CC(=O)O)C(=O)N[C@@H](Cc2c[nH]c3ccccc23)C(=O)N2CCC[C@H]2C(=O)N1 ([Mpa][hArg]GDWPC-NH2; disulfide 1-7) | -12.1% |  |
| CC1=C(C(=O)O)N2C(=O)[C@@H](NC(=O)[C@H](N)C3=CCC=CC3)[C@H]2SC1 | -8.47% |  |
| CCC/C=C(\C=O)CC | 7.67% |  |
| CC1(C)CC(OC(=O)CCCCCCCCC(=O)OC2CC(C)(C)NC(C)(C)C2)CC(C)(C)N1 | -9.62% [at 32.6 µM] |  |
| O=C=NCC1CCCC(CN=C=O)C1 (stereo not given) | 36.1% |  |
| CCCCCC(C)O (stereo not given) | 7.31% |  |
| NCC1(Cc2noc(=O)[nH]2)CCCCC1 | 6.28% |  |
| CCCc1ccc(O)cc1 | 11.4% |  |
| Cc1ncc([N+](=O)[O-])n1CC(C)O (stereo not given) | 4.97% |  |
| CCOC(=O)CC1(C)OCC(C)O1 (stereo not given) | -12.3% |  |
| COc1ccc2c(c1)c1c3n2CCN(C)C3=NCC1 | 11.9% |  |
| O=C(Cn1ccnc1[N+](=O)[O-])NCc1ccccc1 | 0.38% |  |
| CCO | -7.81% [at 79.1 µM] |  |
| CC(CO)(CO)CO | -8.06% [at 79.1 µM] |  |
| CC(C)C1OCCN1CCOC(=O)NCCCCCCNC(=O)OCCN1CCOC1C(C)C (stereo not given) | 29.5% |  |
| CCCCCCCCCCOC(C)=O | 12% |  |
